Source: PubChem BioAssay (EPA / NIEHS)
The source made the active and inactive calls. The calls were made as follows: active = hit-call score of the fitted dose curve at least 0.9, where 1 is the maximum; inactive = score below 0.9.

test: APR_HepG2_MicrotubuleCSK_72hr: Apredica 72-hour HepG2 Assay for Microtubule CSK Stabilty (AID 2282919); conditions: HepG2 microtubule cytoskeleton, high-content imaging, actives raise or lower the signal
Protocol: APR_HepG2_72hr is a cell-based, multiplexed-readout assay that uses HepG2, a human liver cell line, with measurements taken at 72 hours after chemical dosing in a 384-well plate.APR_HepG2_MicrotubuleCSK_72hr is one of 10 assay component(s) measured or calculated from the APR_HepG2_72hr assay. It is designed to make measurements of protein conformation, a form of conformation reporter, as detected with fluorescence intensity signals by HCS Fluorescent Imaging technology.Data from the assay component APR_HepG2_MicrotubuleCSK_72hr was analyzed into 1 assay endpoint. This assay endpoint, APR_HepG2_MicrotubuleCSK_72hr, was analyzed with bidirectional fitting relative to DMSO as the negative control and baseline of activity. Using a type of conformation reporter, measures of protein for gain or loss-of-signal activity can be used to understand the signaling at the cellular-level. Furthermore, this assay endpoint can be referred to as a primary readout, because this assay has produced multiple assay endpoints where this one serves a signaling function. To generalize the intended target to other relatable targets, this assay endpoint is annotated to the cell morphology intended target family, where the subfamily is cell conformation.
Cells were treated with dimethyl sulfoxide (DMSO) as a solvent control at a final concentration of 0.5% v/v or with compounds in DMSO with a resulting final DMSO concentration of 0.5% v/v. Compound treatment was done at concentrations of 0.39, 0.78, 1.56, 3.12, 6.24, 12.5, 25, 50, 100, and 200 uM in duplicate on each plate. Cells were treated with compounds for 1, 24, or 72 hr. Carbonyl […] m-chloro-phenylhydrazone (CCCP) and taxol were used as positive controls for mitochondrial function and cytoskeletal stability, respectively; DMSO served as the negative control for this experiment. Cells were fixed by the direct addition of 50 uL formaldehyde in Hank's Balanced Salt Solution (HBSS) to a final concentration of 3.7%. After incubation in the fixation medium for 30 min at room temperature (293-298 K), cells were rinsed twice with HBSS and treated with cell permeabilization buffer (16 uL of 0.5% Triton X-100) for 10 min at room temperature (293-298 K) before labeling. For mitochondrial membrane potential and mitochondrial measurements, pre-fixed cells were incubated with 50 uL of MitoTracker Red CMXRos (Invitrogen) at a concentration of 250 nM for 30 min before fixation. In the remaining cases, post-fixed cells were labeled by incubation with a multiplexed mixture of primary antibodies in HBSS for 60 min at room temperature (293-298 K) to detect immunoreactivity of c-Jun (1:500), phospho-histone H3 (1:100), phospho-histone H2A.x (1:200), p53 (1:400), alpha-tubulin (1:200) and Hoechst 33342 (2 ug/mL). Cells were labeled for multiplexed imaging on two separate plates: a) Hoechst 33342, MitoTracker Red, phospho-histone H3, and alpha-tubulin, and b) Hoechst 33342, phospho-histone H2A.x, and c-Jun. A final rinse with HBSS (50 uL) was performed before analysis. The primary and secondary antibodies for the proteins were phospho-histone H3 (rabbit anti-phospho-histone H3 and FITC-donkey anti-rabbit IgG), phospho-histone H2A.x (mouse anti-phospho-histone H2A.x and FITC-donkey anti-mouse IgG), c-Jun (rabbit anti-phospho-c-Jun and Cy3-donkey anti-rabbit IgG), p53 (sheep anti-p53 and Cy5-donkey anti-sheep IgG), alpha-tubulin (mouse anti-alpha-tubulin and Cy5-donkey anti-mouse IgG). These antibodies are available as the CellCiphr HepG2 assay kit (Millipore).Digital images of each well were captured using a Cellomics ArrayScan VTI (Thermo Scientific Cellomics) (0.8 NA objective, 0.63x optical coupler, and XF-93 filter set) at 20x magnification. The images were acquired using the autofocus feature of the ArrayScan instrument, which entails the following steps. First, the camera focuses on channel 1 (Hoechst 33342), where nuclei are identified. Second, a Z offset of 1 um is used for capturing mitochondria (MitoTracker Red). […]

Row | Compound | outcome | AC50
1 | Cc1cc2c3c(c1)C(c1ccccc1)=N[C@@H](NC(=O)c1ccncc1)C(=O)N3CC2 | inactive | –
2 | CC1=C2C[C@H]3[C@@H](CC=C4C[C@@H](O)CC[C@@]43C)[C@@H]2CC[C@]12O[C@@H]1C[C@H](C)CN[C@H]1[C@H]2C | inactive | –
3 | CCSC(=O)N(CC)C1CCCCC1 | inactive | –
4 | CCC(C)(CC)c1cc(NC(=O)c2c(OC)cccc2OC)on1 | inactive | –
5 | COS(=O)(=O)OC | inactive | –
6 | c1ccc(-c2ccccc2)cc1 | inactive | –
7 | COc1ccc(O)c(C(C)(C)C)c1 | inactive | –
8 | Oc1ccc(C(c2ccc(O)cc2)(C(F)(F)F)C(F)(F)F)cc1 | inactive | –
9 | C[C@]12CCC(=O)C=C1CC[C@@H]1[C@@H]2CC[C@@]2(C)[C@H]1CC[C@]2(C)O | inactive | –
10 | ClC1=C(Cl)[C@]2(Cl)[C@@H]3[C@@H]4C[C@@H]([C@H]5O[C@@H]45)[C@@H]3[C@@]1(Cl)C2(Cl)Cl | inactive | –
11 | ClC1=C(Cl)[C@]2(Cl)[C@@H]3[C@@H](Cl)[C@H]4O[C@H]4[C@@H]3C1(Cl)C2(Cl)Cl | inactive | –
12 | CCOC(=O)C(O)(c1ccc(Cl)cc1)c1ccc(Cl)cc1 | inactive | –
13 | Cc1ccccc1[N+](=O)[O-] | inactive | –
14 | Oc1c(Cl)c(Cl)c(Cl)c(Cl)c1Cl | inactive | –
15 | CCC(C)c1cc([N+](=O)[O-])cc([N+](=O)[O-])c1O (stereo not given) | inactive | –
16 | CC(C)(O)C(=O)Nc1ccc([N+](=O)[O-])c(C(F)(F)F)c1 | inactive | –
17 | CCC(=O)O[C@H]1CC[C@H]2[C@@H]3CCC4=CC(=O)CC[C@]4(C)[C@H]3CC[C@]12C | – | 158 µM (active)
18 | CCCCCCCCCC[N+](C)(C)CCCCCCCCCC | – | 15.6 µM (active)
19 | CO/C=C(/C(=O)OC)c1ccccc1COc1cccc(C(F)(F)F)n1 | inactive | –
20 | CN(C)CCO | inactive | –

Row | Compound | outcome | AC50
21 | CCCN(CCC)N=O | inactive | –
22 | O=C(O)C(F)(F)C(F)(F)C(F)(F)C(F)(F)C(F)(F)C(F)(F)C(F)(F)C(F)(F)F | inactive | –
23 | Cc1ccc(O)c(C)c1 | inactive | –
24 | Clc1ccc(C(c2ccccc2Cl)C(Cl)(Cl)Cl)cc1 (stereo not given) | inactive | –
25 | Nc1ccc(-c2ccc(N)cc2)cc1 | inactive | –
26 | N#Cc1ccc(N(CC(N)=O)CC(F)(F)F)cc1C(F)(F)F | inactive | –
27 | CCCCCCOC(=O)c1ccccc1C(=O)OCCCCCC | – | 102 µM (active)
28 | Cc1cc(O)ccc1Cl | inactive | –
29 | Clc1ccc(C(Cl)(Cl)Cl)cc1 | inactive | –
30 | CC(c1ccc(O)cc1)(c1ccc(O)cc1)c1ccc(O)cc1 | inactive | –
31 | O=C(NC(=O)c1cc(F)c(F)cc1Cl)Nc1cc(F)ccc1N1CCC(C(=O)O)CC1 | inactive | –
32 | C=CC(=O)NCNC(=O)C=C | inactive | –
33 | Clc1ccc(Cl)cc1 | inactive | –
34 | Cc1cccc(C)c1N | inactive | –
35 | Oc1ccc(Cl)cc1Cl | inactive | –
36 | ClC1=C(Cl)[C@]2(Cl)[C@@H]3[C@H]4C[C@H]([C@@H]5O[C@H]45)[C@@H]3[C@@]1(Cl)C2(Cl)Cl | inactive | –
37 | Cc1ccccc1CO[C@@H]1C[C@@]2(C(C)C)CC[C@]1(C)O2 | inactive | –
38 | CC#Cc1cc(C)nc(Nc2ccccc2)n1 | inactive | –
39 | CC(C)C(=O)OCC(C)(C)C(OC(=O)C(C)C)C(C)C (stereo not given) | inactive | –
40 | CC(C)(c1ccccc1)c1ccc(O)cc1 | inactive | –
